According to PubChem BioAssay AID1159580 (chemical genetic matrix, 2015):
In all, about 5,500 compounds went through this assay and about 2,000 (36%) were called active. Not shown: some 18% with an inconclusive outcome. No stated cut-off is given here; in the data, active means normalized growth mostly below about 0.91 (no sharp cut-off); inconclusive means no clear call, values can overlap the other calls; inactive means mostly above about 0.92. The list shows a part of the results.

Assay: chemical genetic growth profiling, strain panel (AID 1159580);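 further: tested at 20 µM; growth read once vehicle control cultures reached saturation at 30 °C; 1 = growth at the plate median or of vehicle wells; lower values mean less growth of the strain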
Settings: S. cerevisiae deletion strains, growth OD

Measured: normalized growth

O=c1cc(-c2ccccc2O)oc2cc(O)ccc12
inactive: locus YAL021C, strain ccr4, hits give low values 1.05 | locus YAL026C, strain drs2, hits give low values 0.977 | locus YAL030W, strain snc1, hits give low values 0.985 | locus YBL061C, strain skt5, hits give low values 0.976 | locus YBR009C, strain hhf1, hits give low values 0.979 | locus YBR023C, strain chs3, hits give low values 1 | locus YBR171W, strain sec66, hits give low values 0.951 | locus YBR231C, strain swc5, hits give low values 0.956 | locus YBR279W, strain paf1, hits give low values 0.996 | locus YCL011C, strain gbp2, hits give low values 0.977 | locus YCL016C, strain dcc1, hits give low values 1.02 | locus YCL069W, strain vba3, hits give low values 0.97 | locus YCR088W, strain abp1, hits give low values 0.956 | locus YDL005C, strain med2, hits give low values 0.956 | locus YDL040C, strain nat1, hits give low values 0.967 | locus YDR001C, strain nth1, hits give low values 0.978 | locus YDR069C, strain doa4, hits give low values 0.95 | locus YDR137W, strain rgp1, hits give low values 0.958 | locus YDR159W, strain sac3, hits give low values 0.91 | locus YDR195W, strain ref2 0.962 | locus YDR297W, strain sur2, hits give low values 0.964 | locus YDR334W, strain swr1, hits give low values 0.973 | locus YDR335W, strain msn5, hits give low values 0.979 | locus YDR392W, strain spt3, hits give low values 0.92 | locus YEL003W, strain gim4, hits give low values 0.968 | locus YEL037C, strain rad23, hits give low values 0.962 | locus YEL061C, strain CIN8 (second series), hits give low values 0.963 | locus YER015W, strain faa2, hits give low values 0.974 | locus YER016W, strain bim1, hits give low values 0.973 | locus YER111C, strain swi4, hits give low values 0.951 | locus YER155C, strain BEM2 (second series), hits give low values 0.955 | locus YFR010W, strain ubp6, hits give low values 0.952 | locus YGL167C, strain pmr1, hits give low values 0.972 | locus YGL173C, strain kem1, hits give low values 0.95 | locus YGL227W, strain vid30, hits give low values 0.964 | locus YGL240W, strain doc1, hits give low values 0.963 | locus YGL253W, strain hxk2, hits give low values 0.932 | locus YHR013C, strain ard1, hits give low values 0.952 | locus YHR027C, strain rpn1, hits give low values 0.965 | locus YHR030C, strain SLT2, hits give low values 0.978 | locus YHR079C, strain IRE1, hits give low values 0.987 | locus YHR142W, strain chs7, hits give low values 0.965 | locus YJL092W, strain hpr5, hits give low values 0.954 | locus YJL095W, strain BCK1 (second series), hits give low values 0.994 | locus YJL095W, strain BCK1, hits give low values 0.997 | locus YJL115W, strain asf1, hits give low values 0.97 | locus YJL129C, strain trk1, hits give low values 0.945 | locus YJL154C, strain vps35, hits give low values 0.979 | locus YJL164C, strain tpk1, hits give low values 0.992 | locus YJL166W, strain qcr8, hits give low values 0.966 | locus YJR066W, strain TOR1, hits give low values 0.929 | locus YKL160W, strain elf1, hits give low values 1.03 | locus YKR026C, strain gcn3, hits give low values 0.972 | locus YKR091W, strain srl3, hits give low values 0.982 | locus YLL001W, strain dnm1, hits give low values 0.987 | locus YLL026W, hits give low values 0.969 | locus YLL041C, strain sdh2, hits give low values 0.977 | locus YLR027C, strain aat2, hits give low values 0.998 | locus YLR113W, strain HOG1, hits give low values 1 | locus YLR221C, strain rsa3, hits give low values 0.938 | locus YLR258W, strain gsy2, hits give low values 0.994 | locus YLR262C, strain YPT6 (second series), hits give low values 0.968 | locus YLR320W, strain mms22, hits give low values 0.95 | locus YLR342W, strain FKS1, hits give low values 0.974 | locus YLR357W, strain rsc2, hits give low values 0.978 | locus YLR370C, strain arc18, hits give low values 0.966 | locus YLR384C, strain iki3, hits give low values 0.959 | locus YML120C, strain ndi1, hits give low values 0.996 | locus YMR058W, strain fet3, hits give low values 0.981 | locus YMR125W, strain sto1, hits give low values 0.977 | locus YMR129W, hits give low values 0.987 | locus YMR205C, strain PFK2, hits give low values 0.996 | locus YMR231W, strain pep5, hits give low values 0.966 | locus YNL071W, strain lat1, hits give low values 0.991 | locus YNL183C, strain NPR1, hits give low values 0.909 | locus YNL209W, strain ssb2, hits give low values 0.996 | locus YNL248C, strain rpa49, hits give low values 0.969 | locus YNL322C, strain KRE1 (second series), hits give low values 0.974 | locus YNR049C, strain mso1, hits give low values 0.979 | locus YOR001W, strain rrp6, hits give low values 0.899 | locus YOR070C, strain gyp1, hits give low values 0.978 | locus YOR080W, strain dia2, hits give low values 0.972 | locus YOR083W, strain WHI5, hits give low values 1.03 | locus YOR106W, strain vam3, hits give low values 0.989 | locus YOR231W, strain MKK1, hits give low values 0.989 | locus YOR265W, strain rbl2, hits give low values 0.97 | locus YOR270C, strain vph1, hits give low values 0.916 | locus YOR290C, strain snf2, hits give low values 1.02 | locus YPL051W, strain arl3, hits give low values 0.975 | locus YPL078C, strain atp4, hits give low values 1.05 | locus YPL106C, strain sse1, hits give low values 0.984 | locus YPL240C, strain hsp82, hits give low values 0.971 | locus YPL256C, strain CLN2, hits give low values 0.95
